Experimental data taken from PubChem BioAssay (NCI).
Compounds without any hit were thinned out: in the full panel of roughly 83,000, 20% have a hit.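 Single-concentration screen, 48 h exposure, 96-well plates. Endpoint: percent growth. Below 10 = active.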 Activity calls are given as the source filed them.

What was measured:
Test in all cases: NCI-60 one-dose screen, 48 h (100 = growth as untreated, 0 = no growth, -100 = all killed)
Conditions in all cases: 10 µM unless noted
[1] = system: SR leukemia
[2] = system: RPMI-8226 leukemia
[3] = system: OVCAR-8 ovarian
[4] = system: OVCAR-5 ovarian
[5] = system: OVCAR-4 ovarian
[6] = system: SK-OV-3 ovarian
[7] = system: IGROV1 ovarian
[8] = system: OVCAR-3 ovarian
[9] = system: HS 578T breast
[10] = system: NCI/ADR-RES ovarian

Measured: growth

O=C(O)c1ccc(-n2cc(CNc3ccc(C(F)(F)F)cc3)c(-c3ccccc3)n2)cc1
inactive: [1] 84.1% | [2] 76.6% | [3] 79.8% | [4] 119% | [5] 95.4% | [6] 103% | [7] 111% | [8] 96.1% | [9] 93.7% | [10] 101%

CC(=O)n1cc([C@H]2CC[C@H](c3cn(C(C)=O)c4ccccc34)c3c2[nH]c2ccccc32)c2ccccc21
inactive: [1] 93.9% | [2] 50.8% | [3] 89.5% | [4] 102% | [5] 77.7% | [6] 80.4% | [7] 58.3% | [8] 76.3% | [9] 106% | [10] 80.7%

Cc1ccnc2nc(C(=O)OCC(=O)Nc3ccc(-c4ccccc4)cc3)nn12
inactive: [1] 53.3% | [2] 98.1% | [3] 102% | [4] 96% | [5] 95% | [6] 116% | [8] 112% | [9] 125% | [10] 98.3%
active: [7] -5.67%

O=C(Nc1ccc(I)cc1)c1cc([N+](=O)[O-])ccc1O
inactive: [1] 36.6% | [2] 10.1% | [3] 39.9% | [4] 54.8% | [5] 30.3% | [6] 38.6% | [7] 39.6% | [8] 18.3% | [9] 16.1% | [10] 29.1%

CC(=O)C1CCC(C)=CC1=O (stereo not given)
inactive: [1] 101% | [2] 100% | [3] 100% | [4] 103% | [5] 107% | [6] 100% | [7] 102% | [8] 108% | [9] 122% | [10] 95.6%

COc1ccc2c(c1)NC(=O)CN2c1nc(C)nc2ccccc12
active: [8] -13.9%
inactive: [1] 18.8% | [2] 45.2% | [3] 12.5% | [4] 51.5% | [5] 45.5% | [6] 31.3% | [7] 18.8% | [9] 40% | [10] 14%

O=C(O)Cc1ccc2c(c1)Cc1cccnc1O2
inactive: [1] 96.8% | [2] 105% | [3] 103% | [4] 101% | [5] 101% | [6] 103% | [7] 96.6% | [8] 108% | [9] 107%

Cc1ccc2c(c1)C(=O)C(c1c(-c3[nH]c(=O)c4ccc(C)cc4c3O)c(O)c3ccccc3c1O)=NC2=O
inactive: [1] 23.1% | [2] 32.8% | [3] 14.4% | [4] 66.4% | [5] 25.2% | [6] 44% | [9] 32.4% | [10] 14.9%
active: [7] 6.46% | [8] -38.7%

O=S(=O)(NCCCNc1cc(-c2cn(-c3ccccc3)nc2-c2cccc(O)c2)ccn1)c1ccc(Cl)cc1
active: [1] 4.43% | [2] 8.7% | [9] 5.52%
inactive: [3] 20.4% | [4] 37% | [5] 34.7% | [6] 33.1% | [7] 27.5% | [8] 26.6% | [10] 23.7%

Nc1nc(-c2cc3ccccc3o2)cc(=O)c(=O)[nH]1
inactive: [1] 90.9% | [2] 95.7% | [3] 107% | [4] 105% | [5] 102% | [6] 96.7% | [7] 100% | [8] 102% | [9] 88.2% | [10] 109%

O=C1CCCCN1CCCCC#Cc1ccccc1C#Cc1ccccn1
inactive: [1] 98.6% | [2] 107% | [3] 113% | [4] 95.2% | [5] 95.2% | [6] 118% | [8] 104% | [9] 118% | [10] 92.2%
active: [7] -11.3%

CS(=O)(=O)N(c1cc(-c2ccc3ncnc(Nc4cccc(Cl)c4)c3c2)cnc1Cl)S(C)(=O)=O
active: [2] -6.09% | [6] -11.1% | [7] -38.3% | [9] -3.12%
inactive: [1] 22.8% | [3] 23.8% | [4] 12.1% | [5] 43.3% | [8] 11.1% | [10] 42.2%

COc1ccc(-n2cnc3c(sc4ncc(Cl)cc43)c2=O)cc1
inactive: [1] 71.2% | [2] 48.2% | [3] 87.9% | [4] 98.6% | [5] 101% | [6] 84.8% | [7] 65.7% | [8] 53.8%

c1ccc2nc(-c3ccc4ccccc4n3)ccc2c1
inactive: [1] 86.8% | [2] 90.8% | [3] 98.6% | [4] 97.2% | [5] 92.3% | [6] 90.1% | [7] 79.5% | [8] 97.4% | [9] 105% | [10] 99.7%

COc1ccc(/C=C/C(=O)OCC(=O)NNC(=O)c2ccccc2)cc1OC
inactive: [1] 71.8% | [2] 79.7% | [3] 102% | [4] 113% | [5] 101% | [6] 113% | [7] 87.8% | [8] 99.8% | [9] 103% | [10] 116%

O=S(=O)(NCCCNc1cc(-c2cn(-c3ccccc3)nc2-c2cccc(O)c2)ccn1)c1ccc(Br)cc1
inactive: [3] 19.1% | [4] 23.4% | [5] 37.4% | [6] 20.7% | [7] 22.4% | [8] 22% | [10] 16.2%
active: [1] -12.4% | [2] 3.52% | [9] -3.87%

c1ccc2c(c1)Oc1ccccc1C2C1c2ccccc2Oc2ccccc21
inactive: [1] 86.3% | [2] 103% | [3] 101% | [4] 89.7% | [5] 84% | [6] 105% | [7] 91.5% | [8] 98.4% | [9] 99.6% | [10] 95.3%

COc1cccc2nc(Nc3ccc(NC(=O)c4ccc5ncccc5c4)cc3)ccc12
inactive: [1] 65.7% | [2] 33.4% | [3] 72.3% | [4] 99.3% | [5] 89.7% | [6] 86.4% | [7] 105% | [8] 105% | [9] 66.7% | [10] 86%

Cc1cc(Nc2nc(-c3ccncc3)nc3ccccc23)n[nH]1
inactive: [1] 18.3% | [2] 91.6% | [3] 101% | [4] 87.1% | [5] 52.4% | [6] 22.8% | [7] 16.3% | [8] 67.2% | [9] 22.6% | [10] 86.4%

COC12CC(=O)C(C(C)=O)=C(O)C1(C)c1c(O)c(C)c(O)c(C(C)=O)c1O2 (stereo not given)
inactive: [1] 69.9% | [2] 44.5% | [3] 58.7% | [4] 99.7% | [5] 85.9% | [6] 104% | [7] 68.9% | [8] 59.2% | [9] 75.4%

CCOC(=O)c1ccccc1NC(c1ccccc1)c1ccc2cccnc2c1O (stereo not given)
inactive: [1] 17.7% | [2] 17.5% | [3] 17% | [4] 53.7% | [5] 21.5% | [6] 14.1% | [7] 41.8% | [8] 32.6% | [9] 71.6% | [10] 11.9%

COc1ccc(/C=C/C(=O)c2cc(OC)c(OC)c(OC)c2)cc1OCc1cn(Cc2ccc(F)cc2)nn1
inactive: [3] 15% | [4] 50.4% | [5] 43.4% | [6] 76.6% | [7] 85.9% | [8] 21.7% | [9] 82.6% | [10] 16.5%
active: [1] 3.34% | [2] 1.66%

COc1ccc(S(=O)(=O)Nc2cc(/C=C\c3cc(OC)c(OC)c(OC)c3)cc(OC)c2OC)cc1OC
inactive: [1] 20% | [2] 25.3% | [3] 41% | [4] 30.8% | [5] 39.7% | [6] 17.1% | [7] 49.5% | [10] 12.6%
active: [8] -18.2% | [9] 8.3%

O=C(CNC1CCCCC1)Nc1ccc(-c2nc3ccccc3s2)cc1
inactive: [2] 77.6% | [3] 99.3% | [4] 94.7% | [5] 84.4% | [6] 90.8% | [7] 100% | [8] 94% | [9] 84.3% | [10] 89%
active: [1] 9.67%

CC/C=C\C/C=C\C[C@H](O)C/C=C1/C(=O)C=C[C@H]1C/C=C\CCC(=O)OC
active: [1] 7.38% [8.25 µM] | [2] 3.22% [8.25 µM] | [8] 4.28% [8.25 µM]
inactive: [3] 15.3% [8.25 µM] | [4] 71.1% [8.25 µM] | [5] 43.3% [8.25 µM] | [6] 85.6% [8.25 µM] | [7] 37.3% [8.25 µM] | [9] 69.1% [8.25 µM] | [10] 39.8% [8.25 µM]

O=[N+]([O-])c1ccc(S(=O)(=O)N2CCN(c3ccnc4cc(Cl)ccc34)CC2)c([N+](=O)[O-])c1
active: [1] 3.12%
inactive: [2] 25.7% | [3] 97.1% | [4] 106% | [5] 95.3% | [6] 105% | [7] 99.5% | [8] 93% | [9] 89.1% | [10] 95.5%

Cc1sc(N=Nc2ccc(N(C)C)cc2)[n+]([O-])c1C
inactive: [1] 98.2% | [2] 106% | [3] 101% | [4] 107% | [5] 94.2% | [6] 104% | [7] 93.4% | [8] 96% | [9] 96.3%
